What was measured:
[1] = target: Protein kinase C gamma type (Homo sapiens) (UniProt P05129); details: at 1 µM;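 also: each value is an averaged percent inhibition of the enzyme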
[2] = target: T1, Protein kinase C iota type (Homo sapiens) (UniProt P41743); details: at 0.1 µM
T1 sequence (whole entry): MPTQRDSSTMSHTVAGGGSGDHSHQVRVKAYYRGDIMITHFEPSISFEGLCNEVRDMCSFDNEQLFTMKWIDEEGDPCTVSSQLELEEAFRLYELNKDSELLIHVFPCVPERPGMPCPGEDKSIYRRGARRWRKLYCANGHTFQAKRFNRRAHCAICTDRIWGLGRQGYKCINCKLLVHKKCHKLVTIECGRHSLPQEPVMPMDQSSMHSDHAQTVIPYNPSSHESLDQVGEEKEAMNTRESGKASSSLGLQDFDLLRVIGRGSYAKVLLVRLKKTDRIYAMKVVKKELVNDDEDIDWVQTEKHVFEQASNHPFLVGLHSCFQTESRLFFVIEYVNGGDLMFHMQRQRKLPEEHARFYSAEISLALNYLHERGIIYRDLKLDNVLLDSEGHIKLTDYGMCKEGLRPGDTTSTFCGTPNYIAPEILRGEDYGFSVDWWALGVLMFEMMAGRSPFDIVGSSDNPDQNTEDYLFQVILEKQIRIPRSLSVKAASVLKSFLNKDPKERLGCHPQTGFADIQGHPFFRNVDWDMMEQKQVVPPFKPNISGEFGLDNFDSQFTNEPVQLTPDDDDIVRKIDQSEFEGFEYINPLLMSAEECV

[3] = target: T1, Protein kinase C iota type (Homo sapiens); details: at 1 µM
[4] = target: Protein kinase C theta type (Homo sapiens) (UniProt Q04759); details: at 0.1 µM
Protein kinase C theta type (Homo sapiens), sequence (Q04759 whole entry, looked up): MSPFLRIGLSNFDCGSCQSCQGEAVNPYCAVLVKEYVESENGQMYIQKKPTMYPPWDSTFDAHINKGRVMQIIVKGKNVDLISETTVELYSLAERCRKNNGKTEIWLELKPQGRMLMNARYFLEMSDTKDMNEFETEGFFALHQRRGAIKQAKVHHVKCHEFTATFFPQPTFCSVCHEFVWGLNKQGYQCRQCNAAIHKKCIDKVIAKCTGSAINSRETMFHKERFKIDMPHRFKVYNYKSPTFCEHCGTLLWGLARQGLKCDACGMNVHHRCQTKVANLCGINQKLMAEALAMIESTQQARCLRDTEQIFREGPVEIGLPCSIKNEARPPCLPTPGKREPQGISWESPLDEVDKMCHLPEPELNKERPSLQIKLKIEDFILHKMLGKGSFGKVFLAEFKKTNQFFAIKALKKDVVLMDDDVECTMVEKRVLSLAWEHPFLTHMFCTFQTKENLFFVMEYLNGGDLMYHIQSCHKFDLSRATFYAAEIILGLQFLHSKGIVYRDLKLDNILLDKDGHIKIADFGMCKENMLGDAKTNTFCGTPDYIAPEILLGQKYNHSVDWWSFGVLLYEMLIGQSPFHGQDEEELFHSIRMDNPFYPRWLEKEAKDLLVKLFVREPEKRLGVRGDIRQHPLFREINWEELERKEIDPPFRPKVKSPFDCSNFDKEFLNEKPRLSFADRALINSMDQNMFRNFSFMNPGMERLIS

[5] = target: Protein kinase C theta type (Homo sapiens) (UniProt Q04759); details: at 1 µM
[6] = target: Protein kinase C beta type (Homo sapiens) (UniProt P05771); details: at 0.1 µM
Protein kinase C beta type (Homo sapiens), sequence (P05771 2-671 limits assumed): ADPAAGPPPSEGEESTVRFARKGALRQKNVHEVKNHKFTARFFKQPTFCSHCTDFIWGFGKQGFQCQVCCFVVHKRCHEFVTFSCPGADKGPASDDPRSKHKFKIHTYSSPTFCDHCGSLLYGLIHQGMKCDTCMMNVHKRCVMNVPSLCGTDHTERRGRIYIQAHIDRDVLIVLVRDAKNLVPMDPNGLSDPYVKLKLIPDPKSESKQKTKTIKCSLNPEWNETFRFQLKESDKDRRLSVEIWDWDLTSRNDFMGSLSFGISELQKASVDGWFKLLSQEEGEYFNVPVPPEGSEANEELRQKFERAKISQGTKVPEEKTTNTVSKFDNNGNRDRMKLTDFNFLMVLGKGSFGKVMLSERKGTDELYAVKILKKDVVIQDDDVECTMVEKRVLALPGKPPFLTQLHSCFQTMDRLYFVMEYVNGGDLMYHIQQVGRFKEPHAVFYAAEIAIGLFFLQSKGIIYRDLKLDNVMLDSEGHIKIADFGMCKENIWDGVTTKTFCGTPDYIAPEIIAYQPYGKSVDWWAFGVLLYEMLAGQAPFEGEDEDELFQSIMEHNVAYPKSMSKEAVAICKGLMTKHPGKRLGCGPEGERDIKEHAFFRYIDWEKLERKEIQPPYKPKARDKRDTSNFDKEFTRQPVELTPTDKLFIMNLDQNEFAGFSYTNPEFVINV

[7] = target: Protein kinase C beta type (Homo sapiens) (UniProt P05771); details: at 1 µM
[8] = target: T2, Serine/threonine-protein kinase D1 (Homo sapiens) (UniProt Q15139); details: at 0.1 µM
T2 sequence (whole entry): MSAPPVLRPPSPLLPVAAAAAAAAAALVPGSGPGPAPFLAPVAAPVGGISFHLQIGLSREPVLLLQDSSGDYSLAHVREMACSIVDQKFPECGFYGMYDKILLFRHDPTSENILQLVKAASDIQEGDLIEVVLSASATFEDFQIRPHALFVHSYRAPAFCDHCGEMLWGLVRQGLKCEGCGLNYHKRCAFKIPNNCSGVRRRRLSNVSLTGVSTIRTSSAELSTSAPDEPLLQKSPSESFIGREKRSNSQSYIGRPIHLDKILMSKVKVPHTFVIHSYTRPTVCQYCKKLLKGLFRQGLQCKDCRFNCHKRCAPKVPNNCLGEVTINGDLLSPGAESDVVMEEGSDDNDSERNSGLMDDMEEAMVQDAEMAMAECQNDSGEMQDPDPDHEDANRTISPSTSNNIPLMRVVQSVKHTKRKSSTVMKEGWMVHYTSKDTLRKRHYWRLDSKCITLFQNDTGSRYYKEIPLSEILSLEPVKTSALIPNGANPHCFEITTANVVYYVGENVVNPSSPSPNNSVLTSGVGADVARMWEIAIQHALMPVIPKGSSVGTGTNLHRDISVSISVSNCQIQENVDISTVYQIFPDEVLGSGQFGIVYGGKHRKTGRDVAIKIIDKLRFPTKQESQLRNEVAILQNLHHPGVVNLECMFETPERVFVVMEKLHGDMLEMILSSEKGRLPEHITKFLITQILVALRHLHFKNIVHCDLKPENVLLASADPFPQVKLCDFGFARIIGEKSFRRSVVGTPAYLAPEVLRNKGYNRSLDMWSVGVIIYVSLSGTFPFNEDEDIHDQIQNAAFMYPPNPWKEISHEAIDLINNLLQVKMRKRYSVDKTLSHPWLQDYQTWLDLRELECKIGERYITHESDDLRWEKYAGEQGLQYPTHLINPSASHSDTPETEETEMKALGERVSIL

[9] = target: T2, Serine/threonine-protein kinase D1 (Homo sapiens); details: at 1 µM
[10] = target: T3, Serine/threonine-protein kinase D2 (Homo sapiens) (UniProt Q9BZL6); details: at 0.1 µM
T3 sequence (whole entry): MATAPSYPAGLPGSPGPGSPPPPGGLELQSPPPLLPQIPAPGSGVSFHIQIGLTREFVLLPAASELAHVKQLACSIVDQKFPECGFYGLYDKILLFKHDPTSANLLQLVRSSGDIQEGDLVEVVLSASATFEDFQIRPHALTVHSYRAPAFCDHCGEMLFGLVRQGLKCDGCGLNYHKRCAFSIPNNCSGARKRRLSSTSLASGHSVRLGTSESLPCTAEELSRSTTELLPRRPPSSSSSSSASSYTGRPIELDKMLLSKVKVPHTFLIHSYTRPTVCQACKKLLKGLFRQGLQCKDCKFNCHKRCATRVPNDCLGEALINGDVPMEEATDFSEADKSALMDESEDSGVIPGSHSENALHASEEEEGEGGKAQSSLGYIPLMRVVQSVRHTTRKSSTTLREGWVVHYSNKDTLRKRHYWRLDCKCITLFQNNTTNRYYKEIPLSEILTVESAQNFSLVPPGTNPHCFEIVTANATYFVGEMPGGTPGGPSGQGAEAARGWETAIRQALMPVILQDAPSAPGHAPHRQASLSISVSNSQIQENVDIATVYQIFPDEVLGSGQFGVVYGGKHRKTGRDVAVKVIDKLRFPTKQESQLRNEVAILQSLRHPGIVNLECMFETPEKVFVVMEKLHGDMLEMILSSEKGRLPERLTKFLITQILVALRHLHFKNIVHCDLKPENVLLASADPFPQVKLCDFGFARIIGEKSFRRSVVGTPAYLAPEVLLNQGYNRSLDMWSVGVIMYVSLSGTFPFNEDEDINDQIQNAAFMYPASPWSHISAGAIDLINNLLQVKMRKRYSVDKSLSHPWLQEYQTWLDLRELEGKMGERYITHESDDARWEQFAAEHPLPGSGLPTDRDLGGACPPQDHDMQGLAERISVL

[11] = target: T3, Serine/threonine-protein kinase D2 (Homo sapiens); details: at 1 µM
[12] = target: T4, Serine/threonine-protein kinase D3 (Homo sapiens) (UniProt O94806); details: at 0.1 µM
T4 sequence (whole entry): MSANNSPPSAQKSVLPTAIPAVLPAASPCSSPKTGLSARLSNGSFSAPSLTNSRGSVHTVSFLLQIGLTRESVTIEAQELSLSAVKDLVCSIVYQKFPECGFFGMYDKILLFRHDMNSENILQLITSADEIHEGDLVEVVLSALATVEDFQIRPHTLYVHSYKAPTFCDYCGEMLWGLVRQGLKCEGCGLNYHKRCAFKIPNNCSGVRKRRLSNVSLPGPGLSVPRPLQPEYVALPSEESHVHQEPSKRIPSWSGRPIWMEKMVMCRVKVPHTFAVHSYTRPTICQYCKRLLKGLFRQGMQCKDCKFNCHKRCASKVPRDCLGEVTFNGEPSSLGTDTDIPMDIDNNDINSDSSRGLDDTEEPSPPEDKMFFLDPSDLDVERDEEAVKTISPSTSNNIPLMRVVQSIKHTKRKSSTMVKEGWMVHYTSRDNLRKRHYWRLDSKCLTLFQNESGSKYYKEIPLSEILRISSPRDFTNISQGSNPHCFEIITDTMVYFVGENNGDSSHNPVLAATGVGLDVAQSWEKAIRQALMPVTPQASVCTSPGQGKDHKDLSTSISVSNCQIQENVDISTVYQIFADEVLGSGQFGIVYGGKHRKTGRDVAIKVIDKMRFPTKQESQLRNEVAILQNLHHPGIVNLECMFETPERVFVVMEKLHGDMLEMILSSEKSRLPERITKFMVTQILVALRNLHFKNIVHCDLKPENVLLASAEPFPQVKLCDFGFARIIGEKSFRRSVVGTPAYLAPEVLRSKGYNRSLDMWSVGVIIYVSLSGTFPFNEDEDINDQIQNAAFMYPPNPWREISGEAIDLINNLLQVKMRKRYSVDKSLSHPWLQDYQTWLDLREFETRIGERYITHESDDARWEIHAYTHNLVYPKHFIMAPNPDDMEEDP

[13] = target: T4, Serine/threonine-protein kinase D3 (Homo sapiens); details: at 1 µM
[14] = target: T5, cGMP-dependent protein kinase 1 (Homo sapiens) (UniProt Q13976); details: at 0.1 µM
T5 sequence (whole entry): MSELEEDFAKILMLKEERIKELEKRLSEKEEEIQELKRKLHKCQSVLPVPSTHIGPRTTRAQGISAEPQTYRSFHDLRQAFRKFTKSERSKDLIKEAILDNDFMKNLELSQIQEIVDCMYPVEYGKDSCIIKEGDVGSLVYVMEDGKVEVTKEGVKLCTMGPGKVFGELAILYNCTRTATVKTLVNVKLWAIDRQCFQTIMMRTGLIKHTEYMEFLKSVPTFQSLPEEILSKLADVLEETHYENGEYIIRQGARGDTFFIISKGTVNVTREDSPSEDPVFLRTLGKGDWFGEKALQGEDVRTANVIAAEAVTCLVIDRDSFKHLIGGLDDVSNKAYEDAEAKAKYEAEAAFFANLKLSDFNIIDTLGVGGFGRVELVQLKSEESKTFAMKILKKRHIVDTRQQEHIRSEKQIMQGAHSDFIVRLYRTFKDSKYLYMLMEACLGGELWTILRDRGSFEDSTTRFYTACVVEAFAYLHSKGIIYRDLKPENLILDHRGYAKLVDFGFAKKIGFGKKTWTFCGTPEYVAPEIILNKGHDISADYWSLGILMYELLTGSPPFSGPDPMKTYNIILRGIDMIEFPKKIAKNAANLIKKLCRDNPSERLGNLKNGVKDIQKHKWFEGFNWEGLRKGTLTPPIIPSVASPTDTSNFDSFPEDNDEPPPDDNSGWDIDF

[15] = target: T5, cGMP-dependent protein kinase 1 (Homo sapiens); details: at 1 µM
[16] = target: T6, cGMP-dependent protein kinase 2 (Homo sapiens) (UniProt Q13237); details: at 0.1 µM
T6 sequence (whole entry): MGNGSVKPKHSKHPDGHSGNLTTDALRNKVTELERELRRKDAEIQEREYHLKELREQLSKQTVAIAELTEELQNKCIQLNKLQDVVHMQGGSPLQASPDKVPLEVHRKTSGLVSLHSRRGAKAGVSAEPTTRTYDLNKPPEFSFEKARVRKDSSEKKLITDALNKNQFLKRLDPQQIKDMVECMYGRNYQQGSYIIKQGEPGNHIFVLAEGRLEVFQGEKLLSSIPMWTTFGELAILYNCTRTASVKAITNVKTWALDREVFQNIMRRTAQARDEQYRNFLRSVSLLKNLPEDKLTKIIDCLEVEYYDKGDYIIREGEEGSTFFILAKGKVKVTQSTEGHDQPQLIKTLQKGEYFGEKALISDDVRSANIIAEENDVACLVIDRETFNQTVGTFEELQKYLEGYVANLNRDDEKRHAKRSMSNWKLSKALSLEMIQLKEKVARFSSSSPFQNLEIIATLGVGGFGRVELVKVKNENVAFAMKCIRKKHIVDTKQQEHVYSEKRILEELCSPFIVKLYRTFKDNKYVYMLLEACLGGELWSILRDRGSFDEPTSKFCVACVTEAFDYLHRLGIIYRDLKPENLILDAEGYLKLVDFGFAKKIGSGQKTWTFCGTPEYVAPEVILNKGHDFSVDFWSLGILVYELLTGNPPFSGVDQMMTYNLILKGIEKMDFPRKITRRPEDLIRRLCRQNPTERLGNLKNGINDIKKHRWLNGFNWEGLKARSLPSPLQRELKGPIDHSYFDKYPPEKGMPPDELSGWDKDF

[17] = target: T6, cGMP-dependent protein kinase 2 (Homo sapiens); details: at 1 µM
[18] = target: T7, cAMP-dependent protein kinase catalytic subunit PRKX (Homo sapiens) (UniProt P51817); details: at 0.1 µM
T7 sequence (whole entry): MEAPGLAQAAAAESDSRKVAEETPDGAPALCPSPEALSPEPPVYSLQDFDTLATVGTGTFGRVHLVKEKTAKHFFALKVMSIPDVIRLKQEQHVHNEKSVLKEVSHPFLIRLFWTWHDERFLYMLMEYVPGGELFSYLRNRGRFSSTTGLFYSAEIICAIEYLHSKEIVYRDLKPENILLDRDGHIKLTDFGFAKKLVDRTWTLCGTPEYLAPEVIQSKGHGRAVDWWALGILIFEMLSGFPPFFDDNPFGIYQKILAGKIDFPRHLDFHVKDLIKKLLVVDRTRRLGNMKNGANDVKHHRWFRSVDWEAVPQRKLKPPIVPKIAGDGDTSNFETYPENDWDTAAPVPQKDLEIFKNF

[19] = target: T7, cAMP-dependent protein kinase catalytic subunit PRKX (Homo sapiens); details: at 1 µM
[20] = target: Rho-associated protein kinase 1 (Homo sapiens) (UniProt Q13464); details: at 0.1 µM;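 also: values are mean percent inhibition of ROCK1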
Rho-associated protein kinase 1 (Homo sapiens), sequence (Q13464 2-1354 limits assumed): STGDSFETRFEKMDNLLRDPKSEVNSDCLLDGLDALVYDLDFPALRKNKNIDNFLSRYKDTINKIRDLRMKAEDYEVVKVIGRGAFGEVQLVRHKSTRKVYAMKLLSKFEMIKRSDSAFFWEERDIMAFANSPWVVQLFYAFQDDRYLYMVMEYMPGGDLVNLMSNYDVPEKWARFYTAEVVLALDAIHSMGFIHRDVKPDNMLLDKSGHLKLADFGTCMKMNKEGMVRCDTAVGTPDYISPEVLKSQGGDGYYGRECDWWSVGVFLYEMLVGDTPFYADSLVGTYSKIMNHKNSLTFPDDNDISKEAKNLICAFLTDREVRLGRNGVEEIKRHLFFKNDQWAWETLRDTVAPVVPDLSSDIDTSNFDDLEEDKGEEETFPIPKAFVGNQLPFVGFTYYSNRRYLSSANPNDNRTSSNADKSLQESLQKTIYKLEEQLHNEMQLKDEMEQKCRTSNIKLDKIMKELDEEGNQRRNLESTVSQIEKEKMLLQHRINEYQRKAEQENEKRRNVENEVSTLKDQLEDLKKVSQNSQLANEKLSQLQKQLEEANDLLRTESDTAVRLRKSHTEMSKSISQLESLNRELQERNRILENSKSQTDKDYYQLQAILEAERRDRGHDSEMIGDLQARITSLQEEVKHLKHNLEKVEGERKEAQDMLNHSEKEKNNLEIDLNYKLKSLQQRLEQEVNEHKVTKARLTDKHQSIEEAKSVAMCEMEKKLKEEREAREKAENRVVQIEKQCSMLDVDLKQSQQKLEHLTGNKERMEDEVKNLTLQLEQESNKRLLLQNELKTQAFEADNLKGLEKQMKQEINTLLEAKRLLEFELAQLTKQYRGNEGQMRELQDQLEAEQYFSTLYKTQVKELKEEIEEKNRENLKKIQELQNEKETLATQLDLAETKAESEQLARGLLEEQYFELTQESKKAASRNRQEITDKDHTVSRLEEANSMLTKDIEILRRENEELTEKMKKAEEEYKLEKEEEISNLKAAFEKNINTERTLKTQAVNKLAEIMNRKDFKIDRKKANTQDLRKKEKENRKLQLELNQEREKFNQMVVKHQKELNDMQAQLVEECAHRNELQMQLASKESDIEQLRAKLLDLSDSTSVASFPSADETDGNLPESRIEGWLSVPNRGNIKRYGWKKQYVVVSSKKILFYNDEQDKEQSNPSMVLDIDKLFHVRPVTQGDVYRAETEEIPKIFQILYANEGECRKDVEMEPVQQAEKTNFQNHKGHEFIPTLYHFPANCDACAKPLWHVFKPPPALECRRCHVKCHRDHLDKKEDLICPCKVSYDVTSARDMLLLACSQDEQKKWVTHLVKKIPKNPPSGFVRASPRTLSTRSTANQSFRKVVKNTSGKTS

| Compound | inhibition [1] [%] | inhibition [2] [%] | inhibition [3] [%] | inhibition [4] [%] | inhibition [5] [%] | inhibition [6] [%] | inhibition [7] [%] | inhibition [8] [%] | inhibition [9] [%] | inhibition [10] [%] | inhibition [11] [%] | inhibition [12] [%] | inhibition [13] [%] | inhibition [14] [%] | inhibition [15] [%] | inhibition [16] [%] | inhibition [17] [%] | inhibition [18] [%] | inhibition [19] [%] | inhibition [20] [%] |
| --- | --- | --- | --- | --- | --- | --- | --- | --- | --- | --- | --- | --- | --- | --- | --- | --- | --- | --- | --- | --- |
| CN(C)C(=O)O[C@H]1CN[C@H](C#Cc2cc3ncnc(Nc4ccc(OCc5cccc(F)c5)c(Cl)c4)c3s2)C1 | 0.1 | 0.58 | 1.07 | 1.43 | 0.06 | 1.29 | 1.12 | 2.38 | 2.68 | 2.3 | 1.92 | 2.56 | 2.75 | 2.24 | 6.88 | -0.06 | 5.82 | 1.35 | 3.67 | 1.82 |
| Nc1ccc(C#Cc2cncnc2Nc2ccc(OCc3cccc(F)c3)c(Cl)c2)cc1 | 1.26 | 1.82 | 1.53 | 1.3 | 1.13 | 0.84 | 0.6 | 4.09 | 3.44 | 3.76 | 2.21 | 2.59 | 2.64 | 3.04 | 1.31 | 2.28 | 0.99 | 1.33 | 1.72 | 0.74 |
| CN(C)CCCn1c(-c2nonc2N)nc2cnccc21 | 4.25 | 2.62 | 3.77 | 2.2 | 1.32 | 2.32 | 4.48 | 3.41 | 7.59 | 4.15 | 5.95 | 4.93 | 7.35 | 3.68 | 4.99 | 2.51 | 5.66 | 1.48 | 3.97 | 5.96 |
